Consider 1 sequence from paper PMC7862700, “An all-to-all approach to the identification of sequence-specific readers for epigenetic DNA modifications on cytosine”.

Common to all, as to experiment: DAPPL (digital affinity profiling via proximity ligation, sequencing); 10 mM Tris-HCl pH 7.5, 50 mM NaCl, 1 mM DTT, 4% glycerol, room temperature, 30 min; GST-TFs on glutathione beads, 16-mer random dsDNA library, 0.1% formaldehyde crosslink after washing; high values mean tight binding
Assay [1] concerns the target T1, FEV (Homo sapiens, UniProt Q99581 1-238).
T1 sequence: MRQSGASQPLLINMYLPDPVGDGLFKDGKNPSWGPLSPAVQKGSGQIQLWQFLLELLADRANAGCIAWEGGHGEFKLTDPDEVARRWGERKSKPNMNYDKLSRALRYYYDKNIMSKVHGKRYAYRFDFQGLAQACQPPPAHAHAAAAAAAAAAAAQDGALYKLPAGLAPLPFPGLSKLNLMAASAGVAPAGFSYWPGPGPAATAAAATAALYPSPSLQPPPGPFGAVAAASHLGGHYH
The settings on record: protein: recombinant; tags: N-terminal GST; dsDNA, one strand shown. The essentials: (§1)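 Pools were built from human transcription factors expressed in yeast as GST fusions, captured on glutathione beads and DNA-barcoded, along with a tag-only sample. Incubation with 200 nmole of a 16-mer random double-stranded DNA library lasted 30 min at room temperature in Tris/NaCl/DTT/glycerol buffer, and was followed by washing, 0.1% formaldehyde crosslinking, proximity ligation, PCR amplification and Illumina NextSeq500 sequencing. Binding signal is the quotient of each hexamer's read frequency for a factor and its frequency for the tag-only sample.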

Assay [2] addresses ETV5 (Homo sapiens, UniProt P41161 1-510). The following applies: protein: recombinant; tags: N-terminal GST; dsDNA, one strand shown. A digest of the protocol:
as §1

The target of assay [3] is HSF1 (Homo sapiens, UniProt Q00613 1-529). The following applies: protein: recombinant; tags: N-terminal GST; chain copies: 3; dsDNA, one strand shown. A digest of the protocol: as §1
Assay [4] deals with T2, SPIC (Homo sapiens, UniProt Q8N5J4 1-248).
T2 sequence: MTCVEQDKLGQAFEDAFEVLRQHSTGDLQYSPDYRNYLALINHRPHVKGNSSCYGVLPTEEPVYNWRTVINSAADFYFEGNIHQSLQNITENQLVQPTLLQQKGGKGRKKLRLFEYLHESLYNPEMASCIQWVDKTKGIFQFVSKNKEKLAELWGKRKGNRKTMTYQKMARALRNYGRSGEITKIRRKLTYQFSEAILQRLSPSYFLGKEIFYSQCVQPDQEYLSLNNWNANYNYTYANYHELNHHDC
The settings on record: protein: recombinant; tags: N-terminal GST; dsDNA, one strand shown. A digest of the protocol:
as §1

Assay [5] addresses ELF4 (Homo sapiens, UniProt Q99607 1-663). The settings on record: protein: recombinant; tags: N-terminal GST; dsDNA, one strand shown. A digest of the protocol:
as §1

Assay [6] addresses T3, ELK4 (Homo sapiens, UniProt P28324-2 1-405).
T3 sequence: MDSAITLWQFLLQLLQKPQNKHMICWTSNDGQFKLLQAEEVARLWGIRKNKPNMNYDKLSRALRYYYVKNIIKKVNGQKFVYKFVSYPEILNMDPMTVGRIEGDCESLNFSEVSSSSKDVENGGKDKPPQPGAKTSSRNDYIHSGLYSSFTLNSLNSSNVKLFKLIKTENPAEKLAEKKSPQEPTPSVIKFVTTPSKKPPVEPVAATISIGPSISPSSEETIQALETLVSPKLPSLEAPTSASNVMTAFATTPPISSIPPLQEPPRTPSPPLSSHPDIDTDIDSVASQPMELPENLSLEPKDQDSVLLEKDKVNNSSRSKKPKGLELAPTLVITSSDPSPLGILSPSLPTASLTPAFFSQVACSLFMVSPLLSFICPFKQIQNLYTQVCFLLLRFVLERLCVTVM
The following applies: protein: recombinant; tags: N-terminal GST; dsDNA, one strand shown. The essentials: as §1

Assay [7] deals with T4, ETV2 (Homo sapiens, UniProt O00321 1-342).
T4 sequence: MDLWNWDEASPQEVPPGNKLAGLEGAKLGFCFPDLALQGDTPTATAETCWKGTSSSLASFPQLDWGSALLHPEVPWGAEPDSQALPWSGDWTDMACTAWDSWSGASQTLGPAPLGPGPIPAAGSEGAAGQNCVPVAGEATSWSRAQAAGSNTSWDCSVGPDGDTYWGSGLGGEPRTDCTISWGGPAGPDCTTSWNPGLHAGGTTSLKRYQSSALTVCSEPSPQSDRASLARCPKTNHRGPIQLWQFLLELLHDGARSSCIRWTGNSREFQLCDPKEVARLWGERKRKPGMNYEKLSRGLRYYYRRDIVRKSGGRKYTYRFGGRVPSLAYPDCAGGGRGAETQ
The settings on record: protein: recombinant; tags: N-terminal GST; dsDNA, one strand shown. A digest of the protocol:
as §1

Assay [8] deals with T5, ELF3 (Homo sapiens, UniProt P78545 1-371).
T5 sequence: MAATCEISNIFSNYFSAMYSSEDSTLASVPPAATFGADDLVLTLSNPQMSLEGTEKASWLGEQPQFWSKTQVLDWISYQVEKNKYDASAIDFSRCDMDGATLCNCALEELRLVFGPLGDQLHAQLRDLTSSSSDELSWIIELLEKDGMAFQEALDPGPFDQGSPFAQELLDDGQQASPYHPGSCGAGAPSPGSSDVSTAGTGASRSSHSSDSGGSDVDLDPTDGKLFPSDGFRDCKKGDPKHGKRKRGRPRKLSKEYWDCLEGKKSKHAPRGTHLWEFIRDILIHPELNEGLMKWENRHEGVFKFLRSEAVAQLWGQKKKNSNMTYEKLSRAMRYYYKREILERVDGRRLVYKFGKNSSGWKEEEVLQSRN
The following applies: protein: recombinant; tags: N-terminal GST; dsDNA, one strand shown. The essentials:
as §1

The target in assay [9] is CRX (Homo sapiens, UniProt O43186 1-299). The settings on record: protein: recombinant; tags: N-terminal GST; dsDNA, one strand shown. A digest of the protocol:
as §1

Assay [10] deals with ETV1 (Homo sapiens, UniProt P50549 1-477). The following applies: protein: recombinant; tags: N-terminal GST; dsDNA, one strand shown. A digest of the protocol: as §1
Assay [11] has as its target T6, ERF (Homo sapiens, UniProt P50548 1-548).
T6 sequence: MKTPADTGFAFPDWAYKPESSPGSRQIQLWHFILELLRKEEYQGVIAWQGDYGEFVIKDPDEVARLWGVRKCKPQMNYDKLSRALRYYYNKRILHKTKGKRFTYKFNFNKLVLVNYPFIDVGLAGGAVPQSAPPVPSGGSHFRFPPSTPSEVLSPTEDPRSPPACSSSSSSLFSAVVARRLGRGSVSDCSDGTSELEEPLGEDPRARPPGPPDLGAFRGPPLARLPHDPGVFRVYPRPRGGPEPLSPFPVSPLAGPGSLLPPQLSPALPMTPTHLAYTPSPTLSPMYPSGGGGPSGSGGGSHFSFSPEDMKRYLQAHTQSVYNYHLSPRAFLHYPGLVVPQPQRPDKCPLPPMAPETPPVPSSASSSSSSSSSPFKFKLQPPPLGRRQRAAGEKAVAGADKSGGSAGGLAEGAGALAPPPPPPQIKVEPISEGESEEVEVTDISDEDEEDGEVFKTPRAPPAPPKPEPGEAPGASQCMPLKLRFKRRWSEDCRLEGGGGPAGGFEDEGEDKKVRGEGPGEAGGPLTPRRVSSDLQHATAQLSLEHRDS
The following applies: protein: recombinant; tags: N-terminal GST; dsDNA, one strand shown. A digest of the protocol:
as §1

In assay [12] the target is T7, ETV3L (Homo sapiens, UniProt Q6ZN32 1-361).
T7 sequence: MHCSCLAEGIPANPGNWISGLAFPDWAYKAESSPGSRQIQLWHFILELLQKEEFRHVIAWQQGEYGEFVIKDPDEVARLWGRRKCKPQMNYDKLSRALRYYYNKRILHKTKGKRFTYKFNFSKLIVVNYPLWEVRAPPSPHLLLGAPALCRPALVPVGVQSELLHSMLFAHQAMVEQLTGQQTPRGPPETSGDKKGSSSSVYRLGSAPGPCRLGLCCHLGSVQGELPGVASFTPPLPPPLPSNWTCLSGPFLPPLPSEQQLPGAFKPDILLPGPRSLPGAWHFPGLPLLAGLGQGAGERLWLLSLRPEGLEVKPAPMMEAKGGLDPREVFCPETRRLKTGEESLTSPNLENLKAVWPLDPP
The following applies: protein: recombinant; tags: N-terminal GST; dsDNA, one strand shown. A digest of the protocol:
as §1

In assay [13] the target is T8, ETS2 (Homo sapiens, UniProt P15036 1-469).
T8 sequence: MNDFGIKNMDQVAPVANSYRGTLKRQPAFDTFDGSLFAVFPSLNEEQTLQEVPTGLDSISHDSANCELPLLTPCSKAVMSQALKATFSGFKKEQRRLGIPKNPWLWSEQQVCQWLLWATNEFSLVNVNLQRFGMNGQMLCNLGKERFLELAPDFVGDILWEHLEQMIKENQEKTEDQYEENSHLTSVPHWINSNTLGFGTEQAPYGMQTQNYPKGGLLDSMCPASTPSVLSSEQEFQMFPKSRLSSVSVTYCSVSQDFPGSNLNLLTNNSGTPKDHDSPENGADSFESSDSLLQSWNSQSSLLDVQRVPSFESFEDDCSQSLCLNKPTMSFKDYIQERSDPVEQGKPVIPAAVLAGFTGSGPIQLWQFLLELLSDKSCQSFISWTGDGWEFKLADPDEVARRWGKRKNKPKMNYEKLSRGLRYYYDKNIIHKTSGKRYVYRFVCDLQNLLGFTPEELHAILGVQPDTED
The following applies: protein: recombinant; tags: N-terminal GST; dsDNA, one strand shown. The essentials:
as §1

For assay [14], the target named is T9, SPDEF (Homo sapiens, UniProt O95238 1-335).
T9 sequence: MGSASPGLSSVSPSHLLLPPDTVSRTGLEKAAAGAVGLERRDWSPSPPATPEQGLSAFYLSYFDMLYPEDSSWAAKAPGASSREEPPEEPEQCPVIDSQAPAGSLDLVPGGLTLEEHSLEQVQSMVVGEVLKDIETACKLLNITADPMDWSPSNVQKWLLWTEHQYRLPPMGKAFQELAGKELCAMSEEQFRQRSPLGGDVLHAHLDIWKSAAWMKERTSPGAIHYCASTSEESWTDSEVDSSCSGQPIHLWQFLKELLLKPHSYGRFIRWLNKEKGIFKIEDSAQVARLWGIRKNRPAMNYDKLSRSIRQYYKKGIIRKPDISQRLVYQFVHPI
The following applies: protein: recombinant; tags: N-terminal GST; dsDNA, one strand shown. The essentials:
as §1

Assay [15] addresses T10, ETV7 (Homo sapiens, UniProt Q9Y603 1-341).
T10 sequence: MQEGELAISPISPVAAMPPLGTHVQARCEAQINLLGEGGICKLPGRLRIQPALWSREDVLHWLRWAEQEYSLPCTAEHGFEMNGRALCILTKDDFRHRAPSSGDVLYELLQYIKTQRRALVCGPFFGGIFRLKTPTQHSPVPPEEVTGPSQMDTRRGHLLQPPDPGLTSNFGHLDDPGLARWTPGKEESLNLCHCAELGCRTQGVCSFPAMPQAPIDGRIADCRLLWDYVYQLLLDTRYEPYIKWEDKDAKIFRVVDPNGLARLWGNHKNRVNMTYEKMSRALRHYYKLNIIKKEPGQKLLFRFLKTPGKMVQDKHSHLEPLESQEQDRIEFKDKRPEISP
The following applies: protein: recombinant; tags: N-terminal GST; dsDNA, one strand shown. The essentials:
as §1

Assay [16] has as its target T11, ELF5 (Homo sapiens, UniProt Q9UKW6-2 1-255).
T11 sequence: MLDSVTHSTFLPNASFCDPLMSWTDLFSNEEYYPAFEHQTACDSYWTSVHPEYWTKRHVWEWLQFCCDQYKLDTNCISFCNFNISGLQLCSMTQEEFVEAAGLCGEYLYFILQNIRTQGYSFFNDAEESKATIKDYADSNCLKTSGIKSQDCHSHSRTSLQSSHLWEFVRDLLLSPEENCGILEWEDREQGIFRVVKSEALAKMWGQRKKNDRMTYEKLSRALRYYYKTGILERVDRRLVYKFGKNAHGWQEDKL
The following applies: protein: recombinant; tags: N-terminal GST; dsDNA, one strand shown. A digest of the protocol: as §1

For assay [17], the target named is T12, ETV3 (Homo sapiens, UniProt P41162-2 1-143).
T12 sequence: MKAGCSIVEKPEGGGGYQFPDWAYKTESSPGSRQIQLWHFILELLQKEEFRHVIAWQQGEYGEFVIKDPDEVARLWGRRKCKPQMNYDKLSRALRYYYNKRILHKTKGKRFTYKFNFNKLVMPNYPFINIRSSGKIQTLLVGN
The following applies: protein: recombinant; tags: N-terminal GST; dsDNA, one strand shown. A digest of the protocol: as §1

For assay [18], the target named is ETV6 (Homo sapiens, UniProt P41212 1-452). The following applies: protein: recombinant; tags: N-terminal GST; dsDNA, one strand shown. The essentials:
as §1

Sequence of HSF1 (Q00613 whole entry): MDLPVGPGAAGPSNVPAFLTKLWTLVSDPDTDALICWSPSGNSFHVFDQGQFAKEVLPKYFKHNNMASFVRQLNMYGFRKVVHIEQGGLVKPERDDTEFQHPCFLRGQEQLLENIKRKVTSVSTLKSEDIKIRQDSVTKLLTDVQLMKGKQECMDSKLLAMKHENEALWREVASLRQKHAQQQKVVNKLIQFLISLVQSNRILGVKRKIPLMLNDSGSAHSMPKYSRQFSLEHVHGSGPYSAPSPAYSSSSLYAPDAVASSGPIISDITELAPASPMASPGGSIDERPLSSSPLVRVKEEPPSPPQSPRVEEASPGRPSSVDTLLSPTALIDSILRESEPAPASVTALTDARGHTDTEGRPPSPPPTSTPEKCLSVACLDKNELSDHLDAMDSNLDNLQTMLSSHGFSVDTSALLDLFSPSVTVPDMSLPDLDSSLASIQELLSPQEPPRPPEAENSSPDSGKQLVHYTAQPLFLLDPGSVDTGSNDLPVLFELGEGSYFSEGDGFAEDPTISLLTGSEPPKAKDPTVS
Sequence of ELF4 (Q99607 whole entry): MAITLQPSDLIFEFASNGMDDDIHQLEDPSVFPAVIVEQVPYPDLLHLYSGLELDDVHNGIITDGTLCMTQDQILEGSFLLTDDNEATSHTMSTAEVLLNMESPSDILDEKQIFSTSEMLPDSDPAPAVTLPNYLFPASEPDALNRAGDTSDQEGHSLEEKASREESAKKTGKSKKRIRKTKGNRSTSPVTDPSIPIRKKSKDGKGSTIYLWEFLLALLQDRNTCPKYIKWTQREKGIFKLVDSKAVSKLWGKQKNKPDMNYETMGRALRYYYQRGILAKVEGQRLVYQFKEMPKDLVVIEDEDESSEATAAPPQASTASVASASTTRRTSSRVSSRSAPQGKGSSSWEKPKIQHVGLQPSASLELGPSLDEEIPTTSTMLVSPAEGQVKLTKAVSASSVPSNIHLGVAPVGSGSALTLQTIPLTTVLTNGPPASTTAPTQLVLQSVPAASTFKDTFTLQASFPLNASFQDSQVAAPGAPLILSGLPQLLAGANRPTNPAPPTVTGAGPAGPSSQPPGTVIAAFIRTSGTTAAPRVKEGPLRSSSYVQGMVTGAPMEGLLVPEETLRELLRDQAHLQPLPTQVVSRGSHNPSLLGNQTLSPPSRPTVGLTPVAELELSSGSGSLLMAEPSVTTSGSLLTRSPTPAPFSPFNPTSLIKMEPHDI
Sequence of ETV1 (P50549 whole entry): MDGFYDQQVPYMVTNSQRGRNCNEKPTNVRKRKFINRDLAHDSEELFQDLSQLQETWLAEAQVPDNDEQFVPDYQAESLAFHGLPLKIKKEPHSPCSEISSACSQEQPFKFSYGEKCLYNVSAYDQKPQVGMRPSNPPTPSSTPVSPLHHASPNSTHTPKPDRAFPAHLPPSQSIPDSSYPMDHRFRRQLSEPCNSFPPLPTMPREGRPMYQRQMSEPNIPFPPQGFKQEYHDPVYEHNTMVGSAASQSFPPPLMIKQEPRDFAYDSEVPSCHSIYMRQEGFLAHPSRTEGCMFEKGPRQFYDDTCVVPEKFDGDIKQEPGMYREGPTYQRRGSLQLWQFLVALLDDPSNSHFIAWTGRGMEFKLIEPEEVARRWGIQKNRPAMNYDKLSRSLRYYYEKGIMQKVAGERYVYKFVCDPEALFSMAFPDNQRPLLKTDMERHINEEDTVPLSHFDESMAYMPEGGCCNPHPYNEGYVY
Sequence of ETV6 (P41212 whole entry): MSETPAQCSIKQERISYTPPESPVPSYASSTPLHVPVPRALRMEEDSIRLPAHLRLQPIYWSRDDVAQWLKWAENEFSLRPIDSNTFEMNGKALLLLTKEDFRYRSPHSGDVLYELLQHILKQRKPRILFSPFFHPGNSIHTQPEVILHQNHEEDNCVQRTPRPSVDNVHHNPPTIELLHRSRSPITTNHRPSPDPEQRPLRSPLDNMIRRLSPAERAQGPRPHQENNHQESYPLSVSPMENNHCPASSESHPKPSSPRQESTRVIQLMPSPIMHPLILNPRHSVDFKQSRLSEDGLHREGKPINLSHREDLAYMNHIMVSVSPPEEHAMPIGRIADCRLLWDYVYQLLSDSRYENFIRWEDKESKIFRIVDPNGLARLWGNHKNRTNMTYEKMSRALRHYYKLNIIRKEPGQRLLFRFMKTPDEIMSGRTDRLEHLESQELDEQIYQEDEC
Sequence of CRX (O43186 whole entry): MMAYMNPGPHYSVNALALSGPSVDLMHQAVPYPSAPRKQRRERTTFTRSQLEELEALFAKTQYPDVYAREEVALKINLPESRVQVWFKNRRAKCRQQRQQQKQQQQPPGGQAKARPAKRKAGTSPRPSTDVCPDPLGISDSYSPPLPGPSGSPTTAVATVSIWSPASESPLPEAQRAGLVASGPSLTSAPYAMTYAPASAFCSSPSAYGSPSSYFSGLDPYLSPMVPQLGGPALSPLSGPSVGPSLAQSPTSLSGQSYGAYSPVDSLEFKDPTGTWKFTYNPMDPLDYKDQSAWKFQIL
Sequence of ETV5 (P41161 whole entry): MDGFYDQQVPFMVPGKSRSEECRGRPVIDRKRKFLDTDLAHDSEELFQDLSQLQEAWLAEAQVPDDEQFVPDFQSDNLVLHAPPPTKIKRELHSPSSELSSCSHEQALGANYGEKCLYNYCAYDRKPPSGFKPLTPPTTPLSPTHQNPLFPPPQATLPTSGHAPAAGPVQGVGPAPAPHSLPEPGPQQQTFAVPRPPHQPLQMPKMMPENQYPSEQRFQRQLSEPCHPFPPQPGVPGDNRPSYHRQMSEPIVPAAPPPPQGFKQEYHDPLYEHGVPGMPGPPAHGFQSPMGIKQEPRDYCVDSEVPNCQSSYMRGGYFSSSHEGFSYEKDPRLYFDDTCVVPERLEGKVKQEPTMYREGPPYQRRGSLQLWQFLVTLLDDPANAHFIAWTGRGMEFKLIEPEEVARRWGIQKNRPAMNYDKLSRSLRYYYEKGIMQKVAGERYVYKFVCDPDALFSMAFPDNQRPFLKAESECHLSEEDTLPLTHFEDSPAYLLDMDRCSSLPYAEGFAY

Take TTATGA: the binding signal in [1] was 1.07 fold enrichment (6-mer frequency, TF over GST control); in assay [2], 1.16 fold enrichment (6-mer frequency, TF over GST control); in assay [3], 1.45 fold enrichment (6-mer frequency, TF over GST control); in [4] it was 1.26 fold enrichment (6-mer frequency, TF over GST control); in assay [5] it was 1.05 fold enrichment (6-mer frequency, TF over GST control); in [6], 1.07 fold enrichment (6-mer frequency, TF over GST control). The binding signal in assay [7] was 1.09 fold enrichment (6-mer frequency, TF over GST control); in assay [8] it was 1.31 fold enrichment (6-mer frequency, TF over GST control); in [9] it was 1.99 fold enrichment (6-mer frequency, TF over GST control); in assay [10] it was 1.17 fold enrichment (6-mer frequency, TF over GST control); in assay [11], 1.23 fold enrichment (6-mer frequency, TF over GST control); in assay [12], 1.22 fold enrichment (6-mer frequency, TF over GST control). Further, the binding signal in assay [13] was 1.13 fold enrichment (6-mer frequency, TF over GST control); in assay [14], 1.13 fold enrichment (6-mer frequency, TF over GST control); in [15] it was 1.12 fold enrichment (6-mer frequency, TF over GST control); in assay [16] it was 1.09 fold enrichment (6-mer frequency, TF over GST control); in assay [17], 1.21 fold enrichment (6-mer frequency, TF over GST control); in assay [18], 1.19 fold enrichment (6-mer frequency, TF over GST control).
